Assay outcomes from PubChem.
An excerpt weighted towards active compounds, which were near 3.7% of everything screened.
ELG1 DNA repair: ELG1-dependent DNA repair inhibition; HEK293T ELG1-luciferase reporter, luminescence, 16 h; DNA damage induced by 5-fluorouridine; hit rate 2.3% among 330,000; Potency, µM (doses to about 46.1 µM), most hits filed as inhibitors; further: nearly all actives have a fitted effect of over 55% in size
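Reporter activity after DNA damage by 5-fluorouridine is monitored. Compound-treated cells incubate 16 hr at 37 °C, then ONE-Glo is added for 30 min before luminescence reading.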
Nrf2 inh: Nrf2 pathway inhibition | A549 ARE-Fluc reporter, luciferase luminescence, 18-24 h | Potency, µM (titrated, usually from 46 µM), actives largely listed as inhibitors | hit rate 2.1% among 360,000 | AID 504444; further: nearly all actives have a fitted effect of over 60% in size
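Concentration-response testing used A549 ARE_Fluc cells at 5000 cells/well. Following an 18-24 h compound incubation, viability was read by fluorescence (Ex 405/Em 525) and luciferase output by luminescence.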
A549 viability: A549 cytotoxicity, counter-screen for Nrf2 inhibitors; A549 ARE-Fluc cells, CellTiter-Fluor viability, 18-24 h; Potency, µM (highest dose often 46 µM), actives largely listed as inhibitors; hit rate 0.16% among 390,000
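A549 ARE_Fluc cells in 5% FBS OPTI-MEM were exposed to compounds in concentration-response for 18-24 h at 37 deg C. Viability was read by CellTiter-Fluor fluorescence (Ex 405/Em 525) after 30 min, before the luciferase read.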
Nrf2 activator: activates Nrf2 signaling; Potency, µM (doses to about 46.1 µM), hits mostly activators; hit rate 0.31% among 410,000; AREc32 ARE-luciferase reporter (MCF7-derived line), luminescence, 24 h; further: nearly all actives have a fitted effect of over 65% in size
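AREc32 cells carrying an ARE-driven firefly luciferase, 1000 cells/well in OPTI-MEM with 5% FBS, dosed after overnight attachment and incubated 24 hr at 37 deg C. Steady-Glo luminescence read after 30 min at RT.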
Each line names hits and unclear results; the compound was inactive in the other large screens. The call rests on the fitted dose curve; in most records, active means well fitted curve in the direction sought with a large enough effect; inconclusive means small, poorly fitted or top-dose-only effect, or another doubt; inactive means no such curve, though single readings can be large; an effect the other way counts as inactive or inconclusive.

COC(=O)C1=C(c2ccccc2)c2ccccc2S(=O)(=O)N1CC(=O)Nc1ccc(F)c(F)c1	none (no result: ELG1 DNA repair)
CC(=O)OC1=CN(Cc2ccccc2)S(=O)(=O)c2ccccc21	none (no result: ELG1 DNA repair)
CCOc1cc(/C=N\Nc2ncc(F)c(N3CCOCC3)n2)ccc1Oc1nc(Cl)ncc1F	ELG1 DNA repair 23.1µM, Nrf2 inh inconclusive
CCC(CC)C(=O)Nc1cccc(-c2nc3cccnc3s2)c1C	none (no result: ELG1 DNA repair)
COC(=O)c1ccc(NC(=O)c2cccc(N3C(=O)C4C5C=CC(C6CC56)C4C3=O)c2)cc1 (stereo not drawn)	ELG1 DNA repair inconclusive, Nrf2 inh 21µM, A549 viability inconclusive
Cc1csc(-c2coc3cc(O)cc(C)c3c2=O)n1	ELG1 DNA repair inconclusive, Nrf2 inh inconclusive, Nrf2 activator 10µM
COCc1[nH]nc2c1C(c1cc(OC)c(O)c(OC)c1)C(C#N)=C(N)O2 (stereo not drawn)	ELG1 DNA repair 18µM
COc1ccccc1N1CCN(C(=O)c2cc3c(s2)-c2ccccc2OC3)CC1	ELG1 DNA repair 21µM
CS(=O)(=O)c1ccc(Cl)c(NC(=O)CN2CCCC2c2ccc3c(c2)OCCCO3)c1 (stereo not drawn)	ELG1 DNA repair inconclusive, Nrf2 inh inconclusive
O=C(O)c1ccc(CNC(=O)C2CCCN2C(=O)OCc2ccccc2)cc1 (stereo not drawn)	none
CCCCNC(=O)C1CCC(CNc2nc(=S)[nH]c3ccccc23)CC1 (stereo not drawn)	none
Brc1ccc(-c2nnc(-c3cccnc3)c3conc23)cc1	Nrf2 activator 7.1µM (no result: ELG1 DNA repair)
COc1cc(NC(=S)NC(=O)c2ccccc2C)ccc1NC(=O)c1cccs1	ELG1 DNA repair 13µM
CCc1ccc(CNc2ccc(N3CCN(C(C)=O)CC3)cc2)cc1	ELG1 DNA repair inconclusive, Nrf2 inh 16.4µM, A549 viability inconclusive
O=C(CCC(=O)Nc1ccc(F)cc1)N/N=C/c1cc([N+](=O)[O-])ccc1O	ELG1 DNA repair inconclusive
O=c1[nH]cnc(O)c1C(c1cccc([N+](=O)[O-])c1)c1c(O)nc[nH]c1=O	none
Cc1ccc(-n2[nH]c(C)c(/C=N/Nc3ccc([N+](=O)[O-])cc3[N+](=O)[O-])c2=O)cc1C	ELG1 DNA repair 10µM, Nrf2 inh inconclusive, A549 viability 16µM
COc1ccccc1NC(=O)C1=C(C)NC2=C(C(=O)CC(c3ccc(OC)c(OC)c3)C2)C1c1coc2ccccc2c1=O (stereo not drawn)	ELG1 DNA repair 10.3µM
N#Cc1ccccc1S(=O)(=O)N1CCN(c2nc(-c3ccccc3)nc3ccccc23)CC1	none (no result: ELG1 DNA repair)
O=C(Nc1ccc(OC(F)F)c(Cl)c1)c1cccc(OC(F)F)c1	ELG1 DNA repair inconclusive, A549 viability inconclusive (no result: Nrf2 inh)
Cc1nc(-c2coc3cc(OCC(=O)O)ccc3c2=O)cs1	Nrf2 inh inconclusive
c1coc(-c2cnc3ccccc3n2)c1	Nrf2 activator 4µM (no result: ELG1 DNA repair, Nrf2 inh, A549 viability)
Cc1ccc(-n2c3nc(=O)[nH]c(=O)c-3cc3cc([N+](=O)[O-])ccc32)cc1C	ELG1 DNA repair inconclusive, Nrf2 inh 15µM, A549 viability inconclusive
CCOC(=O)c1cnc(SC)nc1Oc1cccc(NC(=O)c2ccc(Cl)cc2)c1	none (no result: Nrf2 inh)
O=C(COC(=O)C12CC3CC(CC(Br)(C3)C1)C2)Nc1cccc(S(=O)(=O)N2CCOCC2)c1	ELG1 DNA repair 16.4µM
Cc1ccc(OCCn2c(C3CC(=O)N(Cc4ccccc4)C3)nc3ccccc32)cc1 (stereo not drawn)	ELG1 DNA repair 14.6µM
CN(Cc1ccccc1)Cc1c(O)ccc2c(=O)c(-c3ccccc3)c(C(F)(F)F)oc12	none (no result: ELG1 DNA repair)
CC1CCCCC1NC(=O)/C(C#N)=C/c1ccccc1F (stereo not drawn)	ELG1 DNA repair 25.9µM
CN(Cc1cccs1)c1ncnc2ccc(-c3ccc4cnn(C)c4c3)cc12	A549 viability inconclusive (no result: ELG1 DNA repair, Nrf2 activator)
C=CC(=O)N1C/C(=C/c2ccc(Cl)cc2)C(=O)/C(=C\c2ccc(Cl)cc2)C1	Nrf2 inh inconclusive, A549 viability 23µM (no result: ELG1 DNA repair)
CCCCNC(=O)C(NC(=O)c1ccc(=O)[nH]c1)C(=O)c1ccccc1 (stereo not drawn)	none (no result: ELG1 DNA repair, Nrf2 inh, A549 viability)
c1coc(-c2nc3ccccc3nc2-c2ccco2)c1	Nrf2 activator 10µM
O=C(CSc1nnc(-c2ccc([N+](=O)[O-])cc2)o1)Nc1ccccc1	Nrf2 inh inconclusive (no result: ELG1 DNA repair)
COc1ccc(N(CC(=O)Nc2cccc(OC)c2)S(=O)(=O)c2c(C)nn(C)c2C)cc1	Nrf2 inh inconclusive
Oc1ccc(-c2cnc3ccccc3n2)cc1	Nrf2 inh inconclusive (no result: ELG1 DNA repair)
COc1ccc(-c2nc(CSCC(=O)NC3CCCc4ccccc43)c(C)o2)cc1OC (stereo not drawn)	ELG1 DNA repair 16.4µM, Nrf2 inh inconclusive
CCOC(=O)c1c(-c2ccccc2)oc2ccc(NS(=O)(=O)c3ccc(C)cc3C)cc12	Nrf2 inh inconclusive (no result: ELG1 DNA repair)
O=C(NCCSCc1ccccc1)c1ccc(C2SCC(=O)N2Cc2ccccc2)cc1 (stereo not drawn)	ELG1 DNA repair inconclusive, Nrf2 inh 10µM
COc1ccc(-c2cc(C(=O)NC(C)c3ccccn3)c3ccccc3n2)cc1OC (stereo not drawn)	ELG1 DNA repair 16.4µM
COc1ccc(-c2cc(C(=O)Nc3c(C)n(C)n(-c4ccccc4)c3=O)c3ccccc3n2)cc1	ELG1 DNA repair 16µM
CC1CCN(Cc2nnnn2CCCC(=O)N(C)C2CCOC2)CC1 (stereo not drawn)	none
Cc1cccc(C)c1NC(=O)N1CCN(c2nc3ccccc3s2)CC1	Nrf2 inh 4.6µM
c1ccc2c(c1)OCC(CNCC1COc3ccccc3O1)O2 (stereo not drawn)	none
Cc1cc(Nc2ccccc2)n(-c2nc3ccccc3[nH]2)n1	Nrf2 inh 16.4µM
Cc1ccccc1S(=O)(=O)NC(=O)C1(C)CCN1C(=O)c1cccc(F)c1 (stereo not drawn)	none (no result: ELG1 DNA repair, Nrf2 inh, A549 viability)
CC1CCCN(C(=O)CSc2nnc3n(C4CCCC4)c(=O)c4ccccc4n23)C1 (stereo not drawn)	ELG1 DNA repair 9.2µM (no result: Nrf2 inh)
CCC(=O)NC(c1ccccc1OC)c1ccc2cccnc2c1O (stereo not drawn)	ELG1 DNA repair 4.1µM, Nrf2 inh inconclusive
COc1cccc(C(=O)Nc2ccccc2N2CCN(C(=O)c3ccccc3)CC2)c1	ELG1 DNA repair 23µM
Cc1cc(-c2nnc3sc(C4CCCCC4)nn23)n[nH]1	Nrf2 inh inconclusive
O=C(O)c1ccc(N/N=C/C=C/c2ccc([N+](=O)[O-])o2)cc1	Nrf2 inh inconclusive, A549 viability inconclusive, Nrf2 activator 14.1µM
CC(C)C[C@H](NC(=O)/C=C/[C@H]1O[C@@H](n2ccc(=O)[nH]c2=O)[C@H](O)[C@@H]1O)C(=O)O	none (no result: ELG1 DNA repair, Nrf2 inh, A549 viability)
Cc1cc(N2CCN(C)CC2)nc2ccc(NC(=O)Nc3cccc(Cl)c3)cc12	A549 viability inconclusive (no result: ELG1 DNA repair)
COc1cccc(C(=O)Nc2ccccc2N2CCCC2)c1	none
COc1ccc(-n2c(=S)[nH]c3cc(C(=O)Nc4ccc(C)c(F)c4)ccc3c2=O)c(OC)c1	ELG1 DNA repair inconclusive, Nrf2 inh 23µM
CC1(c2ccc(OC(F)F)cc2)NC(=O)N(CC(=O)NC2CCCC2)C1=O (stereo not drawn)	none
